Source: PubChem BioAssay
Rows were chosen to be rich in hits. Some 1.4% of all compounds tested hit in one or more screens of this group.
RXFP1 agonist = agonists of human relaxin receptor RXFP1; hit rate 0.3% among 370,000; Potency, µM (highest dose often 57.5 µM), for inactives: at the top dose activation, most hits filed as activators; HEK293T-RXFP1 cAMP TR-FRET, 30 min; response scale: percent of porcine relaxin response, buffer zero; further: potency means the concentration at half of the fitted maximal effect; on the % scale 0 is the no-effect control and ±100 the full control effect; nearly all actives have a fitted effect of over 60% in size
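HEK293 cells stably expressing RXFP1, treated 30 min at 37C with compounds plus PDE4 inhibitor Ro 20174; cAMP measured by HTRF TR-FRET. Normalized to buffer and 29 nM porcine relaxin; EC50 by Hill fit.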
RXFP1 antagonist = blocks the human relaxin receptor RXFP1. HEK293-RXFP1, relaxin-stimulated cAMP HTRF, 30 min; hits give low values. activity change, negative = inhibition, % at 57.5 µM. hit rate 0.59% among 350,000. AID 1259400;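 active means activity change of -60% or lower, but not beyond a set lower limit; inconclusive means change between -60% and -40%, or beyond the set limit; inactive means change above -40%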; further: on the % scale 0 is the no-effect control and ±100 the full control effect
KCNH2 3.1 block = KCNH2 3.1 (human) potassium channel inhibition; U2OS KCNH2 3.1, thallium flux FluxOr; hits give low values; activity change, % (tested at about 1.8 µM); hit rate 0.95% among 340,000; AID 720553;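 active means maximum activity change below -70%; inconclusive means maximum activity change from -70% to -50%; inactive means maximum activity change above -50%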;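 further: thallium influx rate constant from kinetic fluorescence after stimulation buffer; on the % scale 0 is the no-effect control and ±100 the full control effect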
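Kinetic fluorescence (2 min after stimulation buffer) measures Tl+ influx through KCNH2 3.1 expressed by viral transduction in U2OS cells; the rate constant is normalized against DMSO controls serving as positive and negative references.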
Glioma ERSR ind = inducers of ER stress response in human glioma cells. U87-MG GRP78 promoter luciferase reporter, 16 h. Potency, µM, for the others: at the highest dose activation, usual class: activators. hit rate 0.02% among 420,000; further: potency means the concentration at half of the fitted maximal effect; series mostly up to about 76 µM; % of control where 0% means no effect; nearly all actives have a fitted effect of over 35% in size
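Stably transfected U87-MG human glioma cells carrying a GRP78-based luminescent sensor were seeded at 1000 cells/well, pin-dosed with compounds and incubated 16 h. Luciferase reagent was then added, and end-point luminescence was read after 10 min at room temperature.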
KCNH2 WT inh = KCNH2 (human, wildtype) channel inhibition | Q12809 | U2OS, BacMam KCNH2, thallium flux FluxOr; hits give low values | activity change, % at 1.84 µM | hit rate 0.37% among 340,000;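 active means maximum activity change below -70%; inconclusive means maximum activity change between -70% and -50%; inactive means maximum activity change above -50%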; further: on the % scale 0 is the no-effect control and ±100 the full control effect
Target sequence (Q12809 whole entry, looked up): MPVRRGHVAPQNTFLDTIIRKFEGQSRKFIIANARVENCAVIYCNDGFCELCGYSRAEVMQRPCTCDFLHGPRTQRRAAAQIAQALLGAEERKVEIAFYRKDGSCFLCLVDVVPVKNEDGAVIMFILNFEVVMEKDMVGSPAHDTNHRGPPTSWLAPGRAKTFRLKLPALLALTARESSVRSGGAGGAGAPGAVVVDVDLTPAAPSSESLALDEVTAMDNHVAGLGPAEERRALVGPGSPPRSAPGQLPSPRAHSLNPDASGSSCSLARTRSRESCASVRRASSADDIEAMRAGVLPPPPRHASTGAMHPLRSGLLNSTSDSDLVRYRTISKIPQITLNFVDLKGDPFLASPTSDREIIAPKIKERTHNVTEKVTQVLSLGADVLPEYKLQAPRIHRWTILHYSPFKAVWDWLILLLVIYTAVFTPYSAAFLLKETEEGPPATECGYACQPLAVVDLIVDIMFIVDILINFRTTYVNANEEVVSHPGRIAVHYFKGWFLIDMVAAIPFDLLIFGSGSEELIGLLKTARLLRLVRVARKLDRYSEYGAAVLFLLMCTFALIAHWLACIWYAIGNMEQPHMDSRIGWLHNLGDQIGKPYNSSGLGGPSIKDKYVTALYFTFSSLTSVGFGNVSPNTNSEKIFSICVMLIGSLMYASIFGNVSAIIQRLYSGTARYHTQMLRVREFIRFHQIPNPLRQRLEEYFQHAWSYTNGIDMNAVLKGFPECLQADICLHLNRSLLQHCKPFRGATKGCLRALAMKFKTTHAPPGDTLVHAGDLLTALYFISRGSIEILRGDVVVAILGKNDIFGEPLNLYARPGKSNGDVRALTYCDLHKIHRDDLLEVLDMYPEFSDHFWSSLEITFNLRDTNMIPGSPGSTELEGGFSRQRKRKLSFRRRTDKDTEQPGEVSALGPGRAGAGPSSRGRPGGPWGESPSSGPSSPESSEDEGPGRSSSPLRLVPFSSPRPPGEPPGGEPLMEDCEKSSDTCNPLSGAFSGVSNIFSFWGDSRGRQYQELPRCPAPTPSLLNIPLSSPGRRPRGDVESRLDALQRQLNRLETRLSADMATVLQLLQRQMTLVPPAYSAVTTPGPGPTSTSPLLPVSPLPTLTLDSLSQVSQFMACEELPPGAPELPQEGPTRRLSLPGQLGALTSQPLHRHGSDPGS
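U2OS cells were transduced with wild-type KCNH2 virus (2.03 x 10^8 / mL) for 4 h at room temperature, then cultured overnight at 37 C. Thallium flux was read with FluxOr dye. Rate constants were normalized to DMSO controls.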
PTHR1 ag = activates the human parathyroid hormone receptor PTHR1; HEK293 GP2 PTHR1 cells, GloSensor cAMP luminescence, 1 h; Potency, µM (doses to about 115 µM), inactives show top-dose activation, actives largely listed as activators; hit rate 0.075% among 410,000; AID 743266; further: potency means the concentration at half of the fitted maximal effect; nearly all actives have a fitted effect of over 55% in size
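HEK-293-derived GP2 cells expressing PTHR1 and a GloSensor cAMP reporter, 3,000/well, plated overnight, given luciferin plus IBMX (each 0.5 mM as added) for 1 h at 37 °C, then compound for 1 h at 37 °C. Luminescence was read after 15 min at room temperature.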
Active calls of the source: *; i = inactive; ? = inconclusive; · = not tested or not shown; ! = repeats disagree; [ ] = remark or other dose. Unless noted, the call rests on the fitted dose curve; in most records, active means well fitted curve in the direction sought with a large enough effect; inconclusive means small, poorly fitted or top-dose-only effect, or another doubt; inactive means no such curve, though single readings can be large; an effect the other way counts as inactive or inconclusive.

SMILES	RXFP1 agonist	RXFP1 antagonist	KCNH2 3.1 block	Glioma ERSR ind	KCNH2 WT inh	PTHR1 ag
Nc1ncnc2c1ncn2[C@@H]1O[C@H](CO)[C@@H](O)[C@H]1O	26%	2	2	1%	4	-19%
CCn1c(=O)c(C(=O)CN(C)Cc2cccc(OC)c2OC)c(N)n(Cc2ccccc2)c1=O	0%	-9	0	-9%	2	-3%
O=C(CCCN1CCN(c2ccccc2)CC1)c1ccc(F)cc1	·	-3	-50	-7%	34	-23%
C=CCOc1ccccc1C1C2=C(CC(C)(C)CC2=O)Nc2c1c(=O)n(C)c(=O)n2C (stereo unspecified)	4%	·	-178*	-5%	1	5%
COCCCn1c(=S)[nH]c2sc3c(c2c1=O)CCCS3	16µM*	-2	5	-1%	2	i
CC1CCC(C(C)C)C(OC(=O)Cn2c(-c3ccccc3)[n+](C)c3ccccc32)C1 (stereo unspecified)	0%	-71*	-1	-6%	-9	-32%
O=C(/C=C/c1ccc(Cl)c(Cl)c1)n1cccn1	4%	7	16	-6%	-10	-12%
CC(O)CNCCOc1ccccc1-c1ccccc1 (stereo unspecified)	4%	-3	18	-4%	31	i
CN(C(=O)c1cncc(Br)c1)c1c(N)n(Cc2ccccc2)c(=O)[nH]c1=O	0%	-70*	-6	-2%	-7	-12%
Cn1cc(-c2nc3cnc(Oc4ccccc4)nc3n(Cc3cccs3)c2=O)c2ccccc21	·	·	·	-3%	·	·
CC(C)n1cc(CN2CCCC(C(=O)Nc3cccc(-c4cc5ccccc5[nH]4)c3)C2)cn1 (stereo unspecified)	3%	-31	-95*	-15%	-19	1%
O=C(c1cccc(S(=O)(=O)N2CCOCC2)c1)N(Cc1ccc(F)cc1)Cc1ccco1	1%	0	-135*	-3%	42	-27%
CN(CC(=O)Nc1ccc(F)cc1)C(=O)Cn1cnc2ccc([N+](=O)[O-])cc2c1=O	·	-21	1	-4%	-6	i
N#C/C(=C\c1cccc(Oc2ccccc2)c1)C(=O)N1CCOCC1	0%	-102*	-2	0%	-5	-30%
COc1cccc(CN2CCN(C3CCN(c4cccc(C)c4C)CC3)CC2CCO)c1 (stereo unspecified)	1%	-8	-72*	-6%	-1	-29%
CCCCNC(=O)c1ccc2c(c1)N=C(CC)c1ccccc1S2	-1%	-11	·	-5%	·	-31%
COc1ccc(CCN2C(=S)N(C)C(=O)C2CC(=O)Nc2ccc(OC)cc2)cc1 (stereo unspecified)	1%	-63*	22	-2%	-3	-5%
CCCn1c2ccc(C)cc2c2n[nH]c(=S)nc21	1%	7	-2	0%	4	i
CSc1ccccc1NC(=O)CSc1nnnn1-c1ccccc1SC	1%	7	-8	-1%	-3	-26%
Cc1nnc(NC(=O)c2nc(S(=O)(=O)Cc3ccccc3)ncc2Cl)s1	2%	-6	3	-19%	-2	-23%
Cc1cc(C)n2nc(SCc3ccccc3C(=O)O)nc2n1	19%	4	-191*	-2%	-144*	?
O=c1c2ccccc2[nH]c(=S)n1CCCN1CCN(c2ccccc2F)CC1	2%	-37	13	-6%	-70*	-12%
O=c1cc(N2CCCCC2)c(-c2ccccc2)nn1Cc1ccc(Cl)cc1	-3%	-8	-95*	-3%	-8	-5%[57.5 µM]
CCCn1c(S(=O)(=O)O)nc2ccccc21	1%	5	14	-5%	-18	-2%
CCOC(=O)CCNC(=O)N1CCCC(C(=O)c2cccc(Cl)c2)C1 (stereo unspecified)	-1%	6	3	1%	9	i
SMILES	RXFP1 agonist	RXFP1 antagonist	KCNH2 3.1 block	Glioma ERSR ind	KCNH2 WT inh	PTHR1 ag
COc1cc(O)c(C(CCN2CCCCC2)c2ccc3c(c2)OCO3)c(OC)c1 (stereo unspecified)	0%	·	·	-6%	·	?
Cn1c(CCN2CCN(c3ccccn3)CC2)nc2cc(NC(=O)COc3ccc(Cl)cc3)ccc21	0%	-7	-74*	-5%	-17	-31%
CCOC(=O)c1ccccc1NC(=O)CSc1nnc(Cc2cccn2C)n1-c1ccc(F)cc1	1%	14	-11	-2%	-87*	0%[57.5 µM]
CC(=O)c1ccc(OCc2c(-c3ccccc3)nnn2CC(=O)NS(=O)(=O)c2ccc(C)cc2)cc1	·	·	·	-5%	·	i
Cc1cccn2c(=O)c3cc(C(=O)NC4CCS(=O)(=O)C4)n(Cc4ccccc4)c3nc12 (stereo unspecified)	14%	2	-1	-4%	-1	i
Cc1cccc(/C(N)=N/OC(=O)c2ccc3c(c2)OCO3)c1	1%	-11	-5	-5%	-105*	-29%
CCOC(=O)c1ccc2c(c1)N(Cc1cc(C)ccc1C)C(=O)c1ccccc1S2(=O)=O	1%	6	·	-2%	·	-20%
O=C(CCn1c(=S)oc2ccccc21)NC1CCCCC1	15%	7	-28	-5%	1	i
O=C(c1ccc(Cl)cc1)N1CCC(O)(CSc2ccc(Cl)cc2)CC1	-1%	-11	-89*	-5%	-28	-23%
COc1ccc(Cl)cc1NC(=O)c1c(NCc2ccc(C)o2)sc2c1CCCC2	1%	-61*	·	-2%	·	i
Cc1ccc(CNC(=O)C2CCC(=O)N(C3CC3)C2)cc1 (stereo unspecified)	1%	6	9	-1%	5	i
Cc1ccc(C(=O)N/C(=C\c2ccc([N+](=O)[O-])cc2)C(=O)NCCc2ccccc2)cc1	0%	1	-96*	-5%	-20	i
COc1ccccc1N=c1oc2cc(O)ccc2cc1C(N)=O	3%	-11	1	-3%	21	-11%
COc1cccc(NC(=O)CN2C(=O)CSc3nc(C)cc(C)c32)c1	0%	-2	-7	1%	-4	-21%
CCOC(=O)C1(Cc2ccccc2C(F)(F)F)CCN(C(C)CCn2cccn2)CC1 (stereo unspecified)	-3%	-1	-85*	-4%	-15	-24%
COc1ccc(N(Cc2cc3ccccc3[nH]c2=O)S(C)(=O)=O)cc1	0%	2	-29	0%	0	i
COc1cccc(C(=O)C2CCCN(C/C=C/c3ccccc3OC)C2)c1 (stereo unspecified)	-2%	10	-10	-2%	9	i
CC(C)(C)CN1CCC(n2nccc2NC(=O)c2ccccc2Cl)CC1	0%	7	7	-2%	15	i
COc1ccc(N2CCN(C(=O)c3ccc(COc4ccc([N+](=O)[O-])cc4)o3)CC2)cc1	4%	-28	-21	-2%	5	-95%
